A selection: hits, their analogues and other compounds. The true share with any hit is near 4.8%.
Calb FLC – C. albicans growth inhibition with fluconazole, primary screen, CaCi-2 strain, Alamar Blue fluorescence | C. albicans CaCi-2 (fluconazole-resistant clinical isolate) + fluconazole, 48 h | growth inhibition, % (test concentration not listed) | 0.57% of 300,000 active;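 active = growth inhibition above about 58% in most replicates, limit read from the data, passing the limit was not always enough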;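 note: all wells also contain fluconazole at 8 µg/ml as a sub-toxic cotreatment; 0% = median of DMSO wells and 100% = median of geldanamycin control wells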
MPTP inh – mitochondrial permeability transition pore inhibitors, primary screen, biochemical, isolated mouse mitochondria, absorbance; Ca2+ swelling absorbance, 30 min; inhibition, % at 10 µM; 1.4% of 360,000 active; AID 602449, 2012;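 active = inhibition of 50% or more, scaled per plate between neutral and stimulator controls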;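 note: 0% = DMSO wells given calcium and 100% = 1 mM EGTA wells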
CSC inhib – cancer stem cell viability inhibitors, primary screen, luminescence; 1.1% of 300,000 active; cancer stem cell-like cells viability; inhibition, % at 7.5 µM; AID 2717, 2010; in the data active = inhibition above about 75%; tested in HMLE shEcad cells
Beta apoptosis – inhibitors of cytokine-induced beta cell apoptosis, primary screen, luminescence; INS-1E cytokine-induced death, ATP luminescence, 48 h; percent of positive-control rescue, neutral wells zero; protection from apoptosis, % (concentration not given with the values); 0.8% of 300,000 active; AID 435005, 2010;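 active = Every replicate reaches about 75%, or at least half do and their mean reaches it too, limit read from the data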;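 note: 0% = cytokine-treated negative control wells and 100% = positive control rescue; higher means more ATP so stronger rescue from cytokine killing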
Mdm2 MdmX PPI – inhibitors of human Mdm2-MdmX association, primary screen, cell-based, luminescence, split luciferase, SaOS-2, uHTS; Protein Mdm4 (Homo sapiens) + E3 ubiquitin-protein ligase Mdm2 (Homo sapiens), …; SaOS-2 split-luciferase Mdm2/MdmX complementation; inhibition, % at 8 µM; 3% of 330,000 active; AID 485346, 2010;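 active = inhibition of at least 50% at 8 µM in the primary screen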
Target sequence (O15151 whole entry, looked up): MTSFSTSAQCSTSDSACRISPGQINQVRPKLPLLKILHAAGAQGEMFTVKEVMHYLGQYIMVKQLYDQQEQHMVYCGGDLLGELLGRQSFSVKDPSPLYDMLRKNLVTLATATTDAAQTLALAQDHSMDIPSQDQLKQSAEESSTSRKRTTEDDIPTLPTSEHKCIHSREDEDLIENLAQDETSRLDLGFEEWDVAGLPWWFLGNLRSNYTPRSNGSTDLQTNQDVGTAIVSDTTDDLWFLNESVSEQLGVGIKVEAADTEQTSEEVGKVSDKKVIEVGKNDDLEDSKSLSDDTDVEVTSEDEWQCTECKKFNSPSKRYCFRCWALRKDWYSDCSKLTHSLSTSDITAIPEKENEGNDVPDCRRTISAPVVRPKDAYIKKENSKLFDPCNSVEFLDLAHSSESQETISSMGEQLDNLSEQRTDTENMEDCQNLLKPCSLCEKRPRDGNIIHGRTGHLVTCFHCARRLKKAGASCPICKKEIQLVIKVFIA
Target sequence (Q00987 whole entry, looked up): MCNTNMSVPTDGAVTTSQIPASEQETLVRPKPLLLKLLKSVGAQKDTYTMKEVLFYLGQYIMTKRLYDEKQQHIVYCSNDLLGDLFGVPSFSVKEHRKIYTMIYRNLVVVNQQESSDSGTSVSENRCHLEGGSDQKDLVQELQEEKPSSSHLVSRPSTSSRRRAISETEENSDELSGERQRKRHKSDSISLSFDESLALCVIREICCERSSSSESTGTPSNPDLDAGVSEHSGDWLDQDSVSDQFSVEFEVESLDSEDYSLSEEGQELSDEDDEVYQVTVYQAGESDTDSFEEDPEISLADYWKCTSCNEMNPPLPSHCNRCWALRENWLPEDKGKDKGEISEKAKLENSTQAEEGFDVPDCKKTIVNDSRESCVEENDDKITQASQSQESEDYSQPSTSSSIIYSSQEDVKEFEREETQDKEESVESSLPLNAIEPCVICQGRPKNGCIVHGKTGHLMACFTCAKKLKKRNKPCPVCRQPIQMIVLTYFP
Rh123 counter – fluorescence retest of MPTP screen hits in isolated mitochondria, single concentration; shares compounds with MPTP inh; membrane potential, Rhodamine 123 fluorescence; inhibition, % at 10 µM; 78% of 5,000 active; AID 624504, 2012; in the data active = inhibition above about 22%;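 note: 0% = DMSO vehicle and 100% = positive control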
MPTP swell DR – mitochondrial permeability transition pore inhibitors, dose response, biochemical, absorbance, uHTS hits. shares compounds with MPTP inh. isolated mitochondria swelling. IC50, µM. 58% of 780 active; in the data active = IC50 below about 20 µM
MPTP cs DR – fluorescent counter-screen in isolated mitochondria, dose response, counter-screen for MPTP inhibitor project, biochemical, fluorescence, uHTS hits. shares compounds with MPTP inh. IC50, µM. 49% of 780 active. isolated mitochondria counterscreen, fluorescence read-out. AID 651564, 2012; in the data active = IC50 below about 80 µM
Starred values were filed as active, the others as inactive; i = inactive; ? = inconclusive; · = no result given.

SMILES	Calb FLC	MPTP inh	CSC inhib	Beta apoptosis	Mdm2 MdmX PPI	Rh123 counter	others
O=C(NNC(=O)c1cccc(O)c1)Nc1ccc([N+](=O)[O-])cc1	22.6	56.5*	3.0	1.4	4.5	35.7*
CCc1cc(C(=O)Cc2ccc(F)cc2)c(O)cc1O	-38.9	67.8*	41.4	-2.8	11.1	68.4*
Clc1ccc(-c2nc(C3CCCCC3)no2)cc1	-4.9	0.7	-11.4	·	-8.5	·
CSc1ccc(/C=C/C(=O)OCC(=O)N2CCN(c3ccccc3)CC2)cc1	·	-0.6	·	·	·	·
Cc1ccc(NC(=O)/C(=C/c2cccc([N+](=O)[O-])c2)NC(=O)C2CCCCC2)cc1	-20.8	6.6	-5.5	6.0	15.2	·
N/C(=N\OC(=O)COc1ccc2ccccc2c1)c1cccnc1	?	60.8*	9.4	-6.4	-36.5	83.6*
Cc1cccnc1NC(=S)Nc1ccc(Cl)c(Cl)c1	-13.7	89.6*	28.5	0.2	-33.0	96.5*
CCCCc1c(-c2ccccc2F)ncn1CCc1ccccc1OC	·	2.1	·	·	·	·
CCSc1nsc(NC(=O)Nc2ccccc2Cl)n1	·	63.0*	·	·	·	89.8*
COc1ccc(C2c3ccc(O)cc3Oc3ncn(CCN4CCOCC4)c(=N)c32)cc1OC (stereo not given)	2.7	5.1	-0.6	-4.5	16.5	·
Fc1cc(Br)ccc1NC(=S)Nc1ccccc1	-9.4	91.7*	1.1	·	3.5	92.6*
O=C(Nc1ccc([N+](=O)[O-])cc1)Nc1ccc2c(c1)OCCO2	?	94.9*	1.3	9.9	-176.9	89.8*
Cc1sc2ncnc(NC3CCN(Cc4ccccc4)CC3)c2c1C	33.9	90.8*	21.6	77.1*	17.7	71.4*
O=C(O)c1ccc(Nc2nc3ccccc3nc2NS(=O)(=O)c2ccc(F)cc2)cc1	4.3	75.3*	40.3	-4.5	40.1	70.2*
O=C(Nc1nc2ccc(S(=O)(=O)N3CCCCC3)cc2s1)C1CCCO1 (stereo not given)	6.8	-0.8	9.5	0.2	3.7	·
CC(C)c1ccc(S(=O)(=O)c2n[nH]n3c2nc(=O)c2ccccc23)cc1	46.9	57.6*	18.9	-2.4	-12.2	60.4*
Cc1cc(N/N=C/c2ccc(N(C)C)cc2)nc(NCc2ccccc2)n1	14.6	59.6*	23.1	14.4	40.0	55.8*
OC(c1ccccc1)c1nc(-c2cccs2)cs1 (stereo not given)	·	1.6	·	·	·	·
O=C(CCc1ccccc1)NC(NC(=S)Nc1ccc(Cl)cc1)C(Cl)(Cl)Cl (stereo not given)	10.7	93.9*	·	23.3	42.8	82.4*
O=C(COC(=O)CCNS(=O)(=O)c1cccc(C(F)(F)F)c1)NC(=O)NC1CCCCC1	12.7	61.0*	-14.7	-3.4	-11.8	-10.6	MPTP swell DR=18*;MPTP cs DR=23.4*
O=C(NNS(=O)(=O)c1ccc(F)cc1F)C1Cc2c(ccc3ccccc23)O1 (stereo not given)	40.0	73.0*	1.7	0.6	29.2	51.9*
Cc1ccc(S(=O)(=O)N2CCN(C(=O)C(O)c3ccccc3)CC2)cc1 (stereo not given)	·	0.4	·	·	·	·
O=[N+]([O-])c1ccc(Nc2c3ccccc3nc3ccccc23)cc1	5.6	79.6*	·	·	20.1	77.2*
CCOC(=O)CSC1=C(C#N)C(c2ccc(Cl)cc2)CC(=O)N1 (stereo not given)	18.2	0.4	-13.7	-0.1	25.4	·
N#Cc1ccccc1Sc1ccccc1C(=O)N1CCOCC1	9.3	-6.5	11.8	-3.6	-12.6	·
SMILES	Calb FLC	MPTP inh	CSC inhib	Beta apoptosis	Mdm2 MdmX PPI	Rh123 counter	others
C#CCOCCOCCOCCNc1nc(N2CCN(C(=O)[C@H]([C@@H](C)CC)n3cc([C@@H](N)CC(C)C)nn3)CC2)nc(N2CCN(C(=O)[C@H](CCCCN)n3cc([C@@H](N)C(C)CC)nn3)CC2)n1 (stereo not given in full)	-8.4	76.0*	-10.9	-18.0	-16.5	-15.7	MPTP swell DR=2.42*;MPTP cs DR=>80
Clc1ccc(OCCOCCN2CCc3ccccc3C2)c(Cl)c1	0.8	100.0*	42.3	2.5	24.9	-6.5	MPTP swell DR=i;MPTP cs DR=31.2*
CC(=O)c1cccc(-c2ccnc3c2CC(C(=O)NCc2cccs2)O3)c1 (stereo not given)	·	0.6	·	·	·	·
Cc1cccc(S(=O)(=O)N2C[C@@H](O)COC[C@@H]3O[C@H](CC(=O)NCCCN4CCOCC4)CC[C@H]32)c1	·	-2.6	·	·	·	·
Cc1cccc(/C=N/c2sc3c(c2C(=O)OC(C)(C)C)CCN(C)C3)c1O	-1.1	56.4*	7.7	-8.7	-23.0	-19.3	MPTP swell DR=8.87*;MPTP cs DR=67.1*
CCC[C@@H]1Cc2ccccc2N1C(C)=O	·	2.4	-13.4	-14.6	6.8	·
CC1C(=O)Nc2ccc(S(=O)(=O)NCCc3ccc(Cl)cc3)cc2NC1=O (stereo not given)	-9.4	-0.4	1.9	0.2	1.6	·
CCCCCCc1cc2cc(-c3nnc(-c4ccccc4OC)o3)c(=O)oc2cc1O	-2.8	83.9*	?	·	18.0	5.2
O=C(Cc1ccccc1)NCc1ccc2c(c1)OCO2	-25.8	-4.1	6.0	-7.2	-6.1	·
O=S(=O)(Nc1ccccc1O)c1ccc(-c2ccccc2)cc1	7.7	84.2*	27.7	-0.4	22.3	90.1*
CC(C)(C)NC(=S)Nc1cccc(C(F)(F)F)c1	-1.8	65.2*	-2.0	-3.5	18.2	84.2*
CC(=O)NC(C)(c1ccccc1)c1nc(-c2cccc(F)c2)cs1 (stereo not given)	·	-0.1	·	·	·	·
O=[N+]([O-])c1ccc(Cl)c(NC2=NCCCCC2)c1	0.7	-0.1	·	-5.5	15.0	·
CCCCCCCCN1C(=O)[C@H](CC(=O)NCCc2ccccc2OC)C[C@@]2(C(=O)OCC)CCC=C12	·	-2.5	·	·	·	·
CCC(NC(=O)c1ccc2nc(Cc3ccc(OC)cc3)oc2c1)c1ccncc1 (stereo not given)	15.9	65.5*	-7.5	50.1	9.4	75.8*
Cc1ccc(NCc2ccco2)cc1C	-22.5	-2.6	-2.6	-5.0	-10.8	·
CCN(CC)C(=O)[C@H]1CC(CC(=O)NCc2cccc(C(F)(F)F)c2)C(=O)N2CCc3c([nH]c4ccccc34)[C@]12C (stereo not given in full)	·	61.1*	·	-2.4	33.2	-1.1	MPTP swell DR=>100;MPTP cs DR=63.5*
CCCCNC(=O)C(NC(=O)Cc1cc(OC)cc(OC)c1)C(=O)c1ccccc1 (stereo not given)	·	-2.3	·	·	·	·
FC(F)(F)c1cccc(NC(=S)Nc2ccc(Cl)c(Cl)c2)c1	-5.2	80.8*	42.1	13.6	47.1	65.2*
CCC(CO)NCc1ccc(OCC(=O)Nc2cccc(C(F)(F)F)c2)c(OC)c1 (stereo not given)	-2.1	58.3*	-1.4	-0.3	1.5	-14.1	MPTP swell DR=17.2*;MPTP cs DR=>80
